Data on 40 molecules can be found in the supplement of paper PMC10981050.

Counter-ions that a name gives are not always drawn.

In this assay the test system is MARIMO. Description: cell viability relative to vehicle control; higher = less cytotoxic. As to conditions: 10 µM; SRSF2 genotype: SRSF2 wt/wt. The method, boiled down: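 Mutant clones made by CRISPR editing and their isogenic wild-type counterparts, from four leukaemia lines, were exposed to a single 10 µM dose of each library compound for 48 h. The supernatant was then removed and CellTiter-Glo luminescence was read. Viability was reported as percent of the on-plate vehicle control.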
On to `NC(=O)[C@@H](CCC(F)(F)F)N(Cc1ccc(-c2ncon2)cc1F)S(=O)(=O)c1ccc(Cl)cc1`, for which the cell viability is 96.6%.
With `COc1c/c(=C2\C=c3ccccc3=N2)[nH]/c1=C\c1[nH]c(C)cc1C` [Obatoclax mesylate (GX15-070)], the cell viability came out at 23.6%.
To `O=C(O)CC(C(=O)O)n1c(O)c(C2=c3cc(Br)ccc3=NC2=O)sc1=S` (stereo not given) belongs 100%; to `COc1cc(NS(=O)(=O)c2ccc(N)cc2)nc(OC)n1` [Sulphadimethoxine], 98%.
Take `NC(=O)[C@@H]1CCCN1C(=O)[C@H](Cc1c[nH]cn1)NC(=O)[C@@H]1CCC(=O)N1` [Protirelin]: the cell viability is 108%.
In the case of `COC(=O)c1cc(OC)c(O)c(OC)c1` [Methyl syringate] it was 102%; in that of `N=c1ccn2c(n1)O[C@H]1[C@H](O)[C@@H](CO)O[C@H]12` [Cyclocytidine HCl], 29%.
To `O=P(O)(O)C(O)(Cc1cccnc1)P(=O)(O)O` [Risedronate sodium] belongs 102%.
In the case of `CN(C)CCOc1ccc(-c2nc(-c3ccncc3)c(-c3ccc4c(c3)CC/C4=N\O)[nH]2)cc1` it was 4.32%; in that of `COC(=O)C1=C(C)NC(C)=C(C(=O)OCCN2CCN(C(c3ccccc3)c3ccccc3)CC2)C1c1cccc([N+](=O)[O-])c1` (stereo not given) [Manidipine (Manyper)], 58.5%.
In the case of `COC1CCN(C(=O)c2cc(Cc3n[nH]c(=O)c4ccccc34)ccc2F)CC1`, the cell viability stood at 97.1%.
To `C=C1C[C@@]23CC[C@H]4[C@@](C)(CCC[C@@]4(C)C(=O)O[C@@H]4O[C@H](CO)[C@@H](O)[C@H](O)[C@H]4O)[C@@H]2CC[C@]1(O[C@@H]1O[C@H](CO)[C@@H](O)[C@H](O)[C@H]1O[C@@H]1O[C@H](CO)[C@@H](O)[C@H](O)[C@H]1O)C3` [Stevioside] belongs 97.4%.
In the case of `Cc1cc(=O)oc2ccc(O)cc12` [6-Hydroxy-4-methylcoumarin] it was 97%.
In the case of `COC1C(O)C(O)C(O)C(O)C1O` (stereo not given) [Sequoyitol] it was 99.1%.
As for `CC1(C)O[C@@H]2C[C@H]3[C@@H]4CCC5=CC(=O)C=C[C@]5(C)[C@@]4(F)[C@@H](O)C[C@]3(C)[C@]2(C(=O)CO)O1` [Triamcinolone Acetonide], the cell viability turned out to be 97.1%.
For the molecule `COc1ccc(C(C)=O)c(O)c1` [Paeonol (Peonol)], the cell viability came out at 97.9%.
On to `COc1cccc(/C=N/N(C(=O)C(F)(F)F)c2ccc(C)cc2C)c1`, for which the cell viability came out at 102%.
As for `C=C1C(=O)[C@]23[C@H](O)[C@H]1CC[C@H]2[C@@]12CO[C@]3(O)[C@@H](O)[C@@H]1C(C)(C)CC[C@@H]2O` [Oridonin (Isodonol)], the cell viability turned out to be 30.1%.
To `CN(CCOc1ccc(CC2SC(=O)NC2=O)cc1)c1ccccn1` (stereo not given) [Rosiglitazone maleate] belongs 110%; to `CC(C)C[C@@H]1NC(=O)[C@@H](C(C)C)NC(=O)[C@@H]2CCCN2C(=O)[C@@H](CC(=O)O)NC(=O)[C@@H](Cc2c[nH]c3ccccc23)NC1=O`, 108%.
In the case of `Cc1cc(Nc2ncc3c(n2)N(C)C(=O)N(c2cc(NC(=O)c4cccc(C(F)(F)F)c4)ccc2C)C3)n(C)n1` [Pluripotin (SC1)] it was 21.8%; in that of `C[C@]12C=CC(=O)C=C1CC[C@H]1[C@@H]3C[C@@H](O)[C@](O)(C(=O)CO)[C@@]3(C)C[C@H](O)[C@@]12F` [Triamcinolone (Aristocort)], 108%; in that of `O=C(O)CCC(=O)O` [Succinic acid], 96.1%.
In the case of `CCOP(=O)(OCC)C(=Cc1cc(C(C)(C)C)c(O)c(C(C)(C)C)c1)P(=O)(OCC)OCC` it was 93%; in that of `O=C(/C=C/C=C/c1ccc2c(c1)OCO2)N1CCCCC1` [Piperine (1-Piperoylpiperidine)], 100%.
With `Cc1cc(=O)n(-c2ccccc2)n1C` [Antipyrine], the cell viability is 95.4%.
For `CC(=O)OC(CC(C)C1=C2CC(O)C3C4(C)CCC(=O)C(C)(C)C4CCC3(C)C2(C)CC1)C1OC1(C)C` (stereo not given) [Alisol B Acetate], the cell viability came to 55.6%.
In the case of `CC(=O)Nc1ccccc1` [Acetanilide (Antifebrin)] it was 106%; in that of `CCS(=O)(=O)N1CC(CC#N)(n2cc(-c3ncnc4[nH]ccc34)cn2)C1`, 115%; in that of `O=C(O)[C@H]1O[C@@H](Oc2cc3oc(-c4ccc(O)cc4)cc(=O)c3c(O)c2O)[C@H](O)[C@@H](O)[C@@H]1O` [Scutellarin], 104%.
To `Cc1cc(S(=O)(=O)O)c2c(C)ccc(C(C)C)cc1-2` [Sodium gualenate] belongs 108%; to `O=C(Nc1ccc(OC(F)(F)Cl)cc1)c1cnc(N2CC[C@@H](O)C2)c(-c2cc[nH]n2)c1` [Asciminib (ABL001)], 64.5%; to `Nc1[nH]c(=O)ncc1Br` [5-Bromocytosine], 103%.
Turning to `CC[C@H](C)C(=O)O[C@H]1C[C@@H](C)C=C2C=C[C@H](C)[C@H](CC[C@@H]3C[C@@H](O)CC(=O)O3)[C@H]21` [Lovastatin (Mevacor)], the cell viability amounted to 68.5%.
In the case of `CO/N=C(\C(=O)N[C@@H]1C(=O)N2C(C(=O)[O-])=C(C[N+]3(C)CCCC3)CS[C@H]12)c1csc(N)n1` [Cefepime Dihydrochloride Monohydrate] it was 109%; in that of `CC(=O)OC(C)C(C)C(=O)OCC12C3CC(C)(C)[C@H](O[C@@H]1C[C@]1(C)C3=CCC3C4(C)CCC(O[C@@H]5O[C@H](C(=O)O)[C@@H](O[C@H]6O[C@H](CO)[C@@H](O)[C@H](O)[C@H]6O)[C@H](O)[C@H]5O[C@@H]5OC[C@@H](O)[C@H](O)[C@H]5O)[C@](C)(CO)C4CCC31C)C2O` (stereo not given in full) [Sodium Aescinate], 96.8%; in that of `C[C@H]1C[C@H]2[C@@H]3C[C@H](F)C4=CC(=O)C=C[C@]4(C)[C@@]3(F)[C@@H](O)C[C@]2(C)[C@@]1(O)C(=O)CO` [Diflorasone], 113%.
Consider `Oc1ccc(CC2NCCc3cc(O)c(O)cc32)cc1` (stereo not given) [Higenamine hydrochloride], for which the cell viability came out at 98.5%.
To `CC(C)(C)[N+]([O-])=Cc1ccc(S(=O)(=O)O)cc1S(=O)(=O)O` [NXY-059 (Disufenton sodium)] belongs 110%; to `CN1CCC(=C2c3ccccc3CCc3sccc32)CC1` [Pizotifen malate], 83.8%.

By cell viability is commonly meant a read-out of living cells in per cent, often relative to untreated cells.
